From PubChem BioAssay (NCI)
This is part of a sample that, as a whole, favours compounds with a hit. Of some 83,000 tested, about 20% had one in any assay.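 Each cell line was grown in a 96-well plate and treated with one concentration of compound for 48 hours. Values below 10 were considered active.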 Calls of active or inactive are those of the source.

Experiments:
Assay in all cases: NCI-60 one-dose screen, 48 h (100 = growth as untreated, 0 = no growth, -100 = all killed)
Conditions in all cases: 10 µM
T-47D breast = test system: T-47D breast
BT-549 breast = test system: BT-549 breast
MDA-MB-435 melanoma = test system: MDA-MB-435 melanoma
SW-620 colon = test system: SW-620 colon
MCF7 breast = test system: MCF7 breast
HCT-116 colon = test system: HCT-116 colon
HCC-2998 colon = test system: HCC-2998 colon
KM12 colon = test system: KM12 colon

Measured: growth

CC(C)OCc1cc(CN2CCN(c3cccc(Cl)c3)CC2)c(O)c2ncccc12
active: T-47D breast 3.25% | BT-549 breast -46% | MDA-MB-435 melanoma -28.5% | SW-620 colon -3.23% | MCF7 breast 4.89% | HCT-116 colon -55.5% | HCC-2998 colon -21.6% | KM12 colon -23%

CCOc1cc(Br)c(C(C)NC(=O)c2cccc(OC)c2)cc1OCC (stereo not drawn)
inactive: T-47D breast 80.8% | BT-549 breast 87% | SW-620 colon 85.7% | MCF7 breast 64.4% | HCT-116 colon 56.2% | HCC-2998 colon 37.7% | KM12 colon 84.1%
active: MDA-MB-435 melanoma 6.36%

COc1cccc2c1C(=O)c1c(O)c3c(c(O)c1C2=O)C[C@@](O)(C(=O)COC(=O)c1ccccc1)C[C@@H]3OC1CC(N)C(O)C(C)O1 (stereo partly drawn)
active: T-47D breast -71.7% | BT-549 breast -76.9% | MDA-MB-435 melanoma -97.7% | SW-620 colon -81.9% | MCF7 breast -66.2% | HCT-116 colon -75% | HCC-2998 colon -93% | KM12 colon -95.6%

COc1cccc2c1C(=O)c1c(O)c3c(c(O)c1C2=O)C[C@@](O)(C(=O)COC(=O)c1cccnc1)C[C@@H]3OC1CC(N)C(O)C(C)O1 (stereo partly drawn)
active: T-47D breast -2.37% | BT-549 breast 5.42% | MDA-MB-435 melanoma -87.5% | SW-620 colon 3.34% | MCF7 breast 4.11% | HCT-116 colon 6.26% | HCC-2998 colon -50.3% | KM12 colon -0.352%

Cc1ccc(NC(=O)/C=N/O)cc1C
inactive: T-47D breast 76.4% | BT-549 breast 91.6% | MDA-MB-435 melanoma 96.5% | SW-620 colon 100% | MCF7 breast 61.5% | HCT-116 colon 98.1% | HCC-2998 colon 116% | KM12 colon 104%

CCC(OC(=O)CC(C)C)c1ccccc1 (stereo not drawn)
inactive: T-47D breast 84.5% | BT-549 breast 101% | MDA-MB-435 melanoma 104% | SW-620 colon 105% | MCF7 breast 94.3% | HCT-116 colon 107% | HCC-2998 colon 101% | KM12 colon 107%

C#CCn1c(-c2cccc(OCCCCl)c2)nc2c1c(=O)n(C)c(=O)n2C
inactive: T-47D breast 18% | BT-549 breast 13.8% | MDA-MB-435 melanoma 78.9% | SW-620 colon 95% | MCF7 breast 84.7% | HCT-116 colon 51.9% | HCC-2998 colon 104% | KM12 colon 56.5%

COc1nc2c(c(=O)[nH]1)C(c1ccc(Oc3ccnc4cc(Cl)ccc34)c(OC)c1)C=C(c1cc(OC)c(OC)c(OC)c1)N2 (stereo not drawn)
inactive: T-47D breast 89.8% | BT-549 breast 91.7% | MDA-MB-435 melanoma 111% | SW-620 colon 102% | MCF7 breast 102% | HCT-116 colon 94% | HCC-2998 colon 97.6% | KM12 colon 104%

Clc1cc(Cl)c(OCCCCCCN2CCNCC2)c(Cl)c1
active: SW-620 colon -44% | MCF7 breast -24.5% | HCC-2998 colon -34%
inactive: T-47D breast 39.8% | BT-549 breast 70.4% | MDA-MB-435 melanoma 10.5% | HCT-116 colon 12% | KM12 colon 21.3%

Cc1cn(C(=O)/C(Cl)=C(/Cl)C(=O)O)c2ccccc12
inactive: T-47D breast 101% | BT-549 breast 111% | MDA-MB-435 melanoma 109% | SW-620 colon 104% | MCF7 breast 108% | HCT-116 colon 105% | HCC-2998 colon 108% | KM12 colon 108%

Nc1ccc(C2=CC(c3ccc(Cl)cc3)N3C=CSC3=N2)cc1 (stereo not drawn)
active: T-47D breast -11% | BT-549 breast -50.7% | MDA-MB-435 melanoma -65.7% | SW-620 colon -60.5% | MCF7 breast -32.1% | HCT-116 colon -89.3% | HCC-2998 colon -95.7% | KM12 colon -41.4%

O=NN(CCCl)C(=O)NCc1ccc(-c2ccc(CNC(=O)N(CCCl)N=O)cc2)cc1
inactive: T-47D breast 101% | BT-549 breast 86.6% | MDA-MB-435 melanoma 91.3% | SW-620 colon 89.5% | MCF7 breast 96.1% | HCT-116 colon 89.2% | HCC-2998 colon 101% | KM12 colon 98.9%

CN(C)CCCN(Cc1ccccc1O)C(=S)Nc1ccc(Cl)cc1
inactive: T-47D breast 93.4% | BT-549 breast 105% | MDA-MB-435 melanoma 109% | SW-620 colon 100% | MCF7 breast 99% | HCT-116 colon 108% | HCC-2998 colon 83.4% | KM12 colon 105%

CCOC(=O)c1cc2c(n1Cc1cccc(OC)c1)-c1oncc1CC2
inactive: T-47D breast 38.9% | BT-549 breast 28.3% | SW-620 colon 23% | MCF7 breast 14.1% | HCT-116 colon 14.9% | HCC-2998 colon 58.6% | KM12 colon 32.5%
active: MDA-MB-435 melanoma -23.5%

CCN(CC)CC(O)CNc1ccnc2cc(Cl)c(Cl)cc12 (stereo not drawn)
inactive: T-47D breast 93.1% | BT-549 breast 88.9% | MDA-MB-435 melanoma 96.8% | SW-620 colon 97.3% | MCF7 breast 79.5% | HCT-116 colon 64.2% | HCC-2998 colon 102% | KM12 colon 94.2%

Nc1cc(O)cc(O)c1
inactive: T-47D breast 89% | BT-549 breast 105% | MDA-MB-435 melanoma 106% | SW-620 colon 107% | MCF7 breast 98.3% | HCT-116 colon 95.8% | HCC-2998 colon 98.5% | KM12 colon 99.7%
